# Out of some 210,000 compounds screened, about 520 (0.25%) were called active. No stated cut-off is given here; in the data, active means inhibition above about 50%; inactive means the rest. Only a selection was taken, and actives are over-represented in it overall.
# Tested on: Plasmodium falciparum apicoplast DNA polymerase (apPOL)
# Assay: Pf-apPOL inhibitors, biochemical, fluorescence (AID 1794808)
# Details: Recombinant Pf-apPOL, molecular beacon fluorescence, 1.5 h; at 10 µM; stronger effect = higher value
row,SMILES,inhibition
1,O=C(NCCc1ccccc1)C1CCN(S(=O)(=O)c2ccc(Br)cc2)CC1,98.3% (active)
2,Cc1ccc2c(c1)C(=O)C(=O)S2,53.9% (active)
3,CCn1c(C2CCN(S(=O)(=O)c3cc(OC)ccc3OC)C2)nc2cccnc21 (stereo not given),-5.5% (inactive)
4,COc1cc(NC(=O)c2cccc([N+](=O)[O-])c2)c(OC)cc1NC(=O)c1ccccc1,-2.7% (inactive)
5,CN1/C(=C/C(=O)c2ccc(I)cc2)Sc2ccccc21,-77.1% (inactive)
6,CNC(=O)CSc1nc2ccccc2[nH]1,-7.9% (inactive)
7,CCn1ccc(C(=O)N2CCCC2c2cccc(F)c2)n1 (stereo not given),-3.5% (inactive)
8,Cc1cc(C)nc(Nc2nc(CC(=O)Nc3nc(-c4ccco4)cs3)cs2)n1,69.6% (active)
9,NC(COc1ccc(Cl)cc1)=NOC(=O)c1ccsc1,-6.2% (inactive)
10,C=CCNC(=O)CCSc1ccc(Cl)cc1,0.6% (inactive)
11,Cc1ccc(C2CC(c3ccccc3)Nc3nnnn32)cc1 (stereo not given),-7% (inactive)
12,COc1ccc(/C=C2\N=C(c3cc(OC)c(OC)c(OC)c3)OC2=O)cc1,-0.6% (inactive)
13,N#CC(C#N)=C1SCN(c2cccc(Cl)c2)CS1,66.2% (active)
14,CCOc1nn(-c2nc(-c3ccccc3)cc(C(F)(F)F)n2)cc1[N+](=O)[O-],1.6% (inactive)
15,CC(=O)N1CCc2ccccc2C1C(=O)NCc1ccc(C)cc1 (stereo not given),-0.9% (inactive)
16,Cc1cccc(NS(=O)(=O)c2c(C)n[nH]c2C)c1C,-1.5% (inactive)
17,COc1cc(/C=c2\sc3nc(-c4ccc(Cl)cc4)nn3c2=O)cc(OC)c1OC,3.7% (inactive)
18,O=C(NCC(O)c1ccsc1)c1cccc2ccccc12 (stereo not given),-3.1% (inactive)
19,COC(=O)Nc1nc(CC(=O)NCc2ccco2)cs1,-1.8% (inactive)
20,CC(C)(C)NC(=O)N1CCC(CNC(=O)C(=O)Nc2cc(F)ccc2F)CC1,-4.8% (inactive)
21,CCc1ccc(OCC(=O)Nc2cc(OC)c(Cl)cc2OC)cc1,-9.2% (inactive)
22,O=Cc1ccc(OCc2cccc(F)c2)c(Cl)c1,1.2% (inactive)
23,c1ccc(-c2nnc(SCc3nc4ccccc4[nH]3)o2)cc1,-3% (inactive)
24,COc1ccc(NC(=O)CCC2CCN(c3cc(NC4CC4)ncn3)CC2)cc1,0.2% (inactive)

row,SMILES,inhibition
1,CCOc1cc(C2C3=C(CCCC3=O)N(CC)C3=C2C(=O)CCC3)cc(Cl)c1O,65.7% (active)
2,O=C(Nc1ccc(Br)cn1)c1ccc([N+](=O)[O-])cc1Cl,81.8% (active)
3,Cc1nc(-c2ccccc2)sc1C(=O)ON=C(N)c1ccc([N+](=O)[O-])o1,11.5% (inactive)
4,COc1cccc2sc(=NC(=O)c3cccc(F)c3)n(C)c12,2.7% (inactive)
5,COc1ccc(Cl)cc1NC(=O)CN(c1ccccc1)S(=O)(=O)c1ccccc1[N+](=O)[O-],-6.5% (inactive)
6,O=[N+]([O-])c1ccc(-c2noc(COc3ccc(Cl)cc3Cl)n2)cc1,1.6% (inactive)
7,Cc1ccc(F)c(NC(=O)CCc2ccccc2)c1,-10.7% (inactive)
8,CC(=O)N1CCc2cc(N3CC(C(=O)Nc4cccc(F)c4)CC3=O)ccc21 (stereo not given),-3.7% (inactive)
9,CC(C)c1nnc(NC(=O)CCCOc2ccc(Cl)cc2)s1,4.4% (inactive)
10,Cc1cc(C)n(-c2ccc(C(=O)NC3CCCC3)cn2)n1,2% (inactive)
11,O=C(c1ccc(OCC2CCCN(C(=O)c3ccccn3)C2)cc1)N1CCCC1 (stereo not given),3.1% (inactive)
12,O=[N+]([O-])c1ccc(C2SCCN2S(=O)(=O)c2ccccc2)cc1 (stereo not given),-2.9% (inactive)
13,COc1cc(OC)c(OC)cc1CN1CCCC1c1cc(C)on1 (stereo not given),3.3% (inactive)
14,Cc1ccc(-c2ccc(C)cc2N)c(N)c1,5.9% (inactive)
15,CN1CCN(C(=O)C2CCC(=O)N2Cc2ccccc2Cl)CC1 (stereo not given),-11.4% (inactive)
16,COc1ccc(C(O)=C2C(=O)C(=O)N(CCN3CCOCC3)C2c2ccccc2F)cc1OC (stereo not given),-2.5% (inactive)
17,O=C(NCCC1=CCCCC1)C(=O)NCC(c1ccc2c(c1)OCO2)N1CCOCC1 (stereo not given),-1.8% (inactive)
18,CCN(CC)CCCNC(=O)C1CCN(S(=O)(=O)N2CCC3(CC2)OCCO3)CC1,-18.9% (inactive)
19,Cc1nc(N2CCC(C(N)=O)CC2)nc(NCc2ccco2)c1[N+](=O)[O-],-9.6% (inactive)
20,CCC1CCCCN1C(=O)CSc1nc2c(c(=O)n1C)SC(C)C2 (stereo not given),-6.3% (inactive)
21,Cc1ccc(-n2cc(C(=O)Nc3ccc4c(c3)OCCO4)c3ccccc3c2=O)cc1C,-2.6% (inactive)
22,O=C(CCCc1ccccc1)Nc1cccc(Cl)c1,-10.9% (inactive)
23,O=C(NCC1CN(c2ccc3c(c2)OCO3)C(=O)O1)c1ccco1 (stereo not given),-9.6% (inactive)
24,CCc1ccc(NC(=O)CCS(=O)(=O)c2ccc(Br)s2)cc1,-6.3% (inactive)

row,SMILES,inhibition
1,Cc1nccn1Cc1nc(-c2ccc(F)c(Br)c2)no1,-2.5% (inactive)
2,COc1ccccc1C(=O)Oc1ccc2c(c1)OC(=Cc1cccc(OC)c1OC)C2=O,-1.8% (inactive)
3,Cc1ccc2c(c1)C(=O)CC(c1cc(Br)cc3c1OCOC3)O2 (stereo not given),-13.6% (inactive)
4,O=C(c1ccoc1)N1CCCCC1CCN1CCOCC1 (stereo not given),-2% (inactive)
5,O=Cc1ccc(OCc2ccc(I)cc2)cc1,-6.6% (inactive)
6,Cc1ccc(-n2cc(C(=O)N3CCCCC3)nn2)cc1C,-2.2% (inactive)
7,COc1ccc(/C=C2/C(=O)N(c3ccccc3)N=C2C)c(OC)c1,2.6% (inactive)
8,COc1ccc(CNC(=O)c2cncc(OC)c2)cc1,0.2% (inactive)
9,CC1=C(C(=O)Nc2ccc(Cl)cc2)C(c2ccc(Cl)cc2Cl)n2ncnc2N1 (stereo not given),6% (inactive)
10,O=C(Nc1cc(F)c2nc(N3CCCC3)ccc2c1)c1cccc(F)c1,0.1% (inactive)
11,COc1cc(OC)c(N2C(=O)NC3CC2(C)Oc2ccccc23)cc1Cl (stereo not given),-6.1% (inactive)
12,CCN(CC)C(=O)C1CCCN(Cc2ccccc2OC)C1 (stereo not given),-2.5% (inactive)
13,O=C(CCCC1=NS(=O)(=O)c2ccccc2N1)Nc1cccc(C(=O)O)c1,-7.1% (inactive)
14,O=C(c1ccncc1)N1CCCC(c2nc(-c3ccc(F)cc3)n[nH]2)C1 (stereo not given),10% (inactive)
15,CCOc1ccc(-c2cc3n(n2)CCCN(C(=O)c2ccccn2)C3)cc1,-2.1% (inactive)
16,NC(=O)c1cc2cc(Br)ccc2oc1=Nc1ccc(F)cc1,5.9% (inactive)
17,CCCNc1cc(N2CCCC(CCC(=O)Nc3ccc4c(c3)OCCO4)C2)ncn1 (stereo not given),-2.1% (inactive)
18,CC(C)c1cccc(N2C=C(C#N)S(=O)(=O)c3c(F)cccc32)c1,-0.6% (inactive)
19,O=C1C(Nc2ccccc2)=CC(c2ccc([N+](=O)[O-])cc2)N1c1ccccc1 (stereo not given),8.9% (inactive)
20,CCCOc1ccc(S(=O)(=O)NCC2CCN(S(=O)(=O)C3CC3)CC2)cc1C,-5.5% (inactive)
21,COCCNC(=O)NCCCc1ccc(N(C)C)cc1,-1.5% (inactive)
22,Cc1nc(-c2ccccc2F)sc1C(=O)N1CCCC1,-7.4% (inactive)
23,CCCNc1cc(N2CCC(CCC(=O)NC(C)C)CC2)ncn1,-1.9% (inactive)
24,COc1cccc(-c2n[nH]c(C)c2NC(=O)C(C)C)c1,-6.9% (inactive)

row,SMILES,inhibition
1,CCc1c(C)c2ccc(OCC(C)C)cc2oc1=O,-2.3% (inactive)
2,Cc1cccc(NC(=O)CSc2nccn2C)c1C,-4.4% (inactive)
3,O=C(NCCc1ccccc1)C1CCN(S(=O)(=O)c2ccc(Br)s2)CC1,-9% (inactive)
4,Nc1cc2c(cc1[N+](=O)[O-])OCCOCCOc1ccc([N+](=O)[O-])cc1OCCOCCO2,-0.2% (inactive)
5,Cn1c(=O)c2c(-c3ccccc3)n(-c3cccc([N+](=O)[O-])c3)cc2n(C)c1=O,0.3% (inactive)
6,COc1ccc2nc(SC)[nH]c2c1,-6.5% (inactive)
7,O=C1CN(C(=O)c2c(F)cccc2F)C(c2ccccc2)c2cc(F)ccc2N1 (stereo not given),-3.5% (inactive)
8,CCC(CC)C(=O)N1CCN(c2ccc([N+](=O)[O-])cc2)CC1,-4.2% (inactive)
9,CCN(Cc1cc(-c2ccc(C)cc2C)on1)C(=O)c1cccs1,3.3% (inactive)
10,O=C(Nc1nnc(CSCc2ccccc2)s1)c1ccc(F)cc1,-1.1% (inactive)
11,COc1ccc(NC(=O)CSc2nc3c(cnn3-c3ccc(C)cc3)c(=O)[nH]2)c(OC)c1,3.2% (inactive)
12,COc1ccc(NS(=O)(=O)c2c(C)cc(C)cc2C)c([N+](=O)[O-])c1,-4% (inactive)
13,CC1CCCCC1NS(=O)(=O)c1cc(C(=O)Nc2ccc(F)c(F)c2)ccc1F (stereo not given),37.3% (inactive)
14,CCN(CC)S(=O)(=O)c1ccc(C(=O)Nc2c3c(nn2-c2ccc(C)cc2)CSC3)cc1,3.5% (inactive)
15,CCN1C2=C(C(=O)CC(C)(C)C2)C(c2cc(Cl)c(O)c(OC)c2)C2=C1CC(C)(C)CC2=O,6.7% (inactive)
16,Cc1cccc(OCCNC(=O)CSc2ccc(C(F)(F)F)cc2[N+](=O)[O-])c1,-4.3% (inactive)
17,CC(C)CNS(=O)(=O)c1ccc2nc(NC(=O)c3ccco3)sc2c1,45.1% (inactive)
18,Cc1ccc(-n2c(O)c(C=Nc3cc(Cl)ccc3O)c(=O)[nH]c2=O)cc1,-0.1% (inactive)
19,O=C(Nc1ncc(Cc2cccc(C(F)(F)F)c2)s1)c1ccc(-n2cnnn2)cc1,-2.3% (inactive)
20,COc1ccccc1N1CCN(CC(=O)Nc2ncc(C)s2)C1=O,-2.4% (inactive)
21,CC(=O)Nc1ccc(C(=O)N2CCN(c3cccc(Cl)c3)CC2)cc1,9.7% (inactive)
22,CCCCOc1ccccc1/C=c1\sc2ncnn2c1=O,10.1% (inactive)
23,O=C(C=Cc1ccco1)NCC1COC2(CCCCC2)O1 (stereo not given),-8.3% (inactive)

# — PubChem BioAssay AID1794808 (University of Kansas High Throughput Screening Laboratory, 2022)
